The record followed here is PubChem BioAssay.

One may read the viability as a read-out of living cells in per cent, often relative to untreated cells. The inhibition is the relative decrease from the control value, in per cent. Usually AC50 stands for the concentration at which the activity in the assay is half-maximal.

Assay [1] in a line: compounds altering circadian rhythm period length – cell-based, LOPAC library, luminescence reporter (AID 2774; call rule not given here;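 note: values are relative to mean of DMSO wells on each plate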). The following applies: circadian reporter cells, at 7 µM, actives lie on both sides.
A short description of assay [2]: P. berghei load reduction in hepatocytes – cell-based, HepG2, luciferase luminescence, HepG2 viability, primary screen (AID 624349; in the data active = parasite load remaining mostly below about 12%, no sharp cut-off; inactive = mostly above about 10%;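 note: 100% = mean of DMSO negative control wells on the same plate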). The following applies: P. berghei liver stage in HepG2, luciferase luminescence, concentration not given here; parasite load remaining: stronger effect = lower value; viability: measured here: HepG2 viability without parasites.
Assay [3] concerns Hepatitis C virus NS3 helicase. In words: blockers of NS3h binding to ssDNA – biochemical, fluorescence polarization, LOPAC1280 library, primary screen (AID 687035; in the data active = inhibition above about 37%). The note with it: Purified HCV NS3 helicase, Cy5-dT15 ssDNA binding fluorescence polarization; stronger effect = higher value; concentration not given here. On the technique in general: In fluorescence polarisation assays a small probe gives low polarisation when free and higher when bound to something large.

Assay [4] is described as follows: compounds altering Cy5-DNA-NS3h complex signal – biochemical, LOPAC1280, artefact control for HCV NS3 helicase inhibitor project (AID 687037; call rule not given here). The note with it: Cy5-DNA-NS3h complex fluorescence interference counterscreen. In general terms: A counterscreen serves to expose hits that act by an unwanted route or on another target.
Assay [5] in a line: EMT-state selective cytotoxicity in co-culture – imaging, PC-3E GFP, TEM4-18 mCherry, primary screen (AID 1345086;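 active = compounds killing one labelled cell type while sparing the other, by normalised counts and ratio limits, not self-fluorescent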;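 for all read-outs here: cells exposed to compound for 72 h before imaging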;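 for red/green cell ratio (normalised): normalised mesenchymal count divided by normalised epithelial count so high means epithelial killing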). The note with it: PC-3E GFP / TEM4-18 mCherry co-culture, imaging cell counts, at 1 µM; for red/green cell ratio (normalised): actives lie on both sides, counts scaled to control wells, 1 = unselective.
A short description of assay [6]: blockers of cellular phospholipid synthesis – cell-based, LOPAC library, screen 4, primary screen (AID 1347384; call rule not given here). The following applies: animal cells, phospholipid biosynthesis inhibition screen; at 10 µM.
Assay [7] in a line: MELAS cybrid and Rieske KO viability enhancers – cell-based, MELAS cybrids, Rieske KO mouse fibroblasts, CellTiter-Glo, primary screen (AID 1508586;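 active = mean z-score across replicates of 1.96 or higher in either the MELAS or the Rieske mutant cell line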;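 note: z relative to plate mean and SD of compound and empty wells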). The note with it: low glucose.
Assay [8] is described as follows: galactose survival enhancers in mitochondrial complex I cybrids – cell-based, galactose medium, ATP luminescence, primary screen (AID 1645843;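 active = z-score of at least 1.8 in each of two replicates, scored against plate mean and spread of sample wells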;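 note: positive z means more ATP and so rescue of galactose-driven cybrid death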). The following applies: complex I mutant cybrid cells, 72 h, stronger effect = higher value.
Assay [9] is described as follows: viability loss in pontine glioma line – cell-based, SU-DIPG-XVII, MIPE5.0, CellTiter-Glo, qHTS, dose response (AID 1347060).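 For AC50: cells exposed to compound for 48 hours before viability readout.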 The following applies: CellTiter-Glo ATP luminescence.
Assay [10] in a line: viability loss in pontine glioma line – cell-based, SU-DIPG-IV, MIPE4.0, CellTiter-Glo, qHTS, dose response (AID 1347063; cut-off not given, nearly all actives have AC50 up to about 30 µM;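 note: compound exposure lasted 48 hours before the viability readout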). The following applies: CellTiter-Glo ATP luminescence.
Assay [11] is described as follows: viability loss in pontine glioma line – cell-based, SU-DIPG-XXV, MIPE5.0, CellTiter-Glo, qHTS, dose response (AID 1347065).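 Note: cells exposed to compound for 48 hours before ATP readout.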 The note with it: CellTiter-Glo ATP luminescence. A general note: Cellular ATP, detected with luciferase, serves as a proxy for viable cell number.
Assay [12] is described as follows: growth inhibition of DIPG cells – cell-based, MIPE4.0 library, CellTiter-Glo luminescence, qHTS (AID 1347066; cut-off not given, nearly all actives have AC50 up to about 30 µM;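 note: cells exposed to compound for 48 hours before readout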). The following applies: SU-DIPG-VI viability, CellTiter-Glo ATP luminescence.
A short description of assay [13]: JHH-DIPG-1 glioma cell viability, MIPE5.0 library, CellTiter-Glo luminescence, qHTS (AID 1347067).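 Note: cells exposed to compound for 48 hours before readout.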 The following applies: JHH-DIPG-1 glioma viability, CellTiter-Glo ATP luminescence.
Assay [14] is described as follows: growth inhibition of DIPG cells – cell-based, MIPE5.0 library, qHTS (AID 1347068; cut-off not given, nearly all actives have IC50 up to about 30 µM). The following applies: SU-DIPG-XXV viability.
A short description of assay [15]: viability loss with induced miR-34 in A549 – imaging, A549 dox-inducible miR-34, nuclei and caspase counts, primary screen (AID 1347080;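 active = compounds whose cell count with miR-34 switched on is under 0.7 times the count with it off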). The note with it: A549 miR-34 inducible, Hoechst nuclei count, 48 h.
Assay [16] concerns the target NAD(+) hydrolase SARM1 (Homo sapiens) (UniProt Q6SZW1). In words: blocking NAD cleavage by SARM1 SAM-TIR – cell lysate, NAD-Glo luminescence (AID 1508614;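 active = compound whose remaining NAD level is above about 45 nM, limit read from the data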;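 note: higher remaining NAD means stronger inhibition of SARM1 NADase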). The following applies: SAM-TIR HEK293T lysate NADase, at 1 µM, stronger effect = higher value.
The target of assay [17] is Mitogen-activated protein kinase 7 (Homo sapiens) (UniProt Q13164). As to the kind of experiment: Gal4-ERK5 driven luciferase induction – cell-based, HTS, primary screen (AID 1508626;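 active = luciferase signal above three times the same-plate solvent-only control wells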;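 note: luciferase driven by Gal4-ERK5 fusion binding five Gal4 sites before minimal TATA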). The following applies: HeLa Gal4-ERK5 transactivation, 18 h, at 5 µM, stronger effect = higher value.
Mitogen-activated protein kinase 7 (Homo sapiens), sequence (Q13164 whole entry, looked up, the tested form may be a part): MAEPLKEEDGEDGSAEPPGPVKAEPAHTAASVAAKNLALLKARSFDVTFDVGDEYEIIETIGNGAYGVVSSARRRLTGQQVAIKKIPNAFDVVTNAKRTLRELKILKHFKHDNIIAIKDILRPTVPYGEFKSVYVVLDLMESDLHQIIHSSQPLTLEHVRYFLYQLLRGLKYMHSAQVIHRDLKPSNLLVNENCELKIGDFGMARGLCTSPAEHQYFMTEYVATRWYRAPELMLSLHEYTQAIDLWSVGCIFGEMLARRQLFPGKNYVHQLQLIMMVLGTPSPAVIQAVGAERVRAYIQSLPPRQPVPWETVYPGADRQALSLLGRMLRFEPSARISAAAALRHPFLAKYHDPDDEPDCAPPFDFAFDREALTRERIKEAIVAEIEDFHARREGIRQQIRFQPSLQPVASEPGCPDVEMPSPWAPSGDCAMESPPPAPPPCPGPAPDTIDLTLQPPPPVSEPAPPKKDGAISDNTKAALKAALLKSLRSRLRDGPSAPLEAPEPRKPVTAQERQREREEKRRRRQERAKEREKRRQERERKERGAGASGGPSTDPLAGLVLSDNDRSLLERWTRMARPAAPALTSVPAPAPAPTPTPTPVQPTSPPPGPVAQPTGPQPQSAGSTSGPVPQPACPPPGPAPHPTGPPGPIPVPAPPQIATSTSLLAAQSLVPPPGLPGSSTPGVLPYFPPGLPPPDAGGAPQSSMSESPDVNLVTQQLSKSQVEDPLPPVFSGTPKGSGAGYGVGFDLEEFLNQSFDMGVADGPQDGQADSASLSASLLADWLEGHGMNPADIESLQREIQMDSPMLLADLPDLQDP
Assay [18] is described as follows: viability loss in pontine glioma line – cell-based, SU-DIPG-XIII, MIPE5.0, CellTiter-Glo, qHTS, dose response (AID 1347064; cut-off not given, nearly all actives have AC50 up to about 23 µM;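 for AC50: cells exposed to compound for 48 hours before the viability read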). The note with it: CellTiter-Glo ATP luminescence.
Assay [19] in a line: viability loss in pontine glioma line – cell-based, SU-DIPG-XIII, MIPE4.0, CellTiter-Glo, qHTS, dose response (AID 1347061; cut-off not given, nearly all actives have AC50 up to about 37 µM;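 note: cells exposed to compound for 48 hours before readout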). The note with it: CellTiter-Glo ATP luminescence.
Assay [20] in a line: growth inhibition, single agents and combos, ICB984, cell-based, cisplatin or BGB combos, synergistic combos for chromothripsis tumors (AID 1671451; call rule not given here;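 note: cells exposed for 96 hours before readout; 0% = vehicle DMSO and 100% = killing by high DMSO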). The note with it: ICB984 medulloblastoma cells, drug combinations, stronger effect = higher value.
The mark [21] stands for this setting: measured here: epithelial PC-3E GFP cell survival.
The mark [22] stands for this setting: measured here: mesenchymal TEM4-18 mCherry cell survival.
The mark [23] stands for this setting: MELAS cybrid survival, CellTiter-Glo 48 h, stronger effect = higher value.
[24] abbreviates: Rieske KO mouse fibroblast survival, CellTiter-Glo 72 h.
Setting [25] is: stronger effect = lower value, cell number ratio, induced over uninduced.
Setting [26] is: measured here: relative caspase fold change +Dox/-Dox.
[27] abbreviates: measured here: total cells with miR-34 induction, stronger effect = lower value.
Setting [28] is: measured here: total cells without miR-34 induction.

“And” between values parts separate entries of the source, which are not always exact repeats. Equal entries are not always repeated. Inconclusive results are not listed. The source made the active and inactive calls. Unless noted, no cut-off is given here; in the data, nearly all actives have AC50 up to about 26 µM.

NAD(+) hydrolase SARM1 (Homo sapiens), sequence (Q6SZW1 whole entry, looked up, the tested form may be a part): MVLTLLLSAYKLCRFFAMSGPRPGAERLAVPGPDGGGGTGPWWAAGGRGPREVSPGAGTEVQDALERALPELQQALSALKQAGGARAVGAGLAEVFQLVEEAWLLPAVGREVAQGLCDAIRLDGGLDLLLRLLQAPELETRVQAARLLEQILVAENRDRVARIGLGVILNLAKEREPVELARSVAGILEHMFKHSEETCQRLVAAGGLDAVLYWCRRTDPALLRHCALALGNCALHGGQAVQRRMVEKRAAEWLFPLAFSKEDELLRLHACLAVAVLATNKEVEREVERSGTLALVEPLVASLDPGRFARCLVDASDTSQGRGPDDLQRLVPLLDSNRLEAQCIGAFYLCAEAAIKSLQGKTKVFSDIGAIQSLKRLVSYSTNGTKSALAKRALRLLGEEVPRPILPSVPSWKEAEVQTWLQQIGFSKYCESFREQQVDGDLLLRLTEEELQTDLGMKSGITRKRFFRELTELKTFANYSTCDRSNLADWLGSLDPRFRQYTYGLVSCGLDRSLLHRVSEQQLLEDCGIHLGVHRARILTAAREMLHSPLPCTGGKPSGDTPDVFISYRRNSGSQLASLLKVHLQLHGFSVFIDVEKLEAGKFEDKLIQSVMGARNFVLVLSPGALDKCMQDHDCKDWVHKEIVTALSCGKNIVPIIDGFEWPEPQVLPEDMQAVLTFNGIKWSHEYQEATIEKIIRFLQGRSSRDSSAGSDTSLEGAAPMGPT

With `CC(C)NC[C@H](O)COc1cccc2ccccc12`, the period change in [1] was 0.145 h (inactive). Moreover, the parasite load remaining in assay [2] is 76% (inactive) and 69.1% (inactive) and 147% (inactive). For the same compound, the viability in assay [2] was 78.7% and 93.4% and 161%. For the same compound, the inhibition in [3] was -3% (inactive). Moreover, the fluorescence ratio (interference) in assay [4] was 1 (inactive). Moreover, the red/green cell ratio (normalised) in assay [5] was 1.36 (inactive). For the same compound, the values for the normalised cell number in [5] (setting [21]) and in [5] (setting [22]) were 1 and 1.37, respectively. In assay [6], the result was inactive. In addition, the z-score in [7] (setting [23]) was -0.245 (inactive); in assay [7] (setting [24]), -0.593; in assay [8] it was -0.055 (inactive) and 0.085 (inactive) and -0.035 (inactive).

For the compound `CN1C(C(=O)Nc2ccccn2)=C(O)c2sc(Cl)cc2S1(=O)=O`, the red/green cell ratio (normalised) in assay [5] was 0.78 (inactive). The results for the normalised cell number in assay [5] (setting [21]) and in [5] (setting [22]) were 1.13 and 0.88, respectively. For the same compound, the result in assay [9], in assay [10], in assay [11], in assay [12], in assay [13] and in assay [14] was inactive. In addition, the fold change was 0.905 (inactive) and 0.871 (inactive) in [15] (setting [25]); 0.83 and 0.817 in [15] (setting [26]). The cell count in [15] (setting [27]) was 9030 and 7600; in [15] (setting [28]) it was 9980 and 8730. Besides, the z-score in assay [7] (setting [23]) is -0.192 (inactive); in assay [7] (setting [24]), 0.681. The remaining NAD in [16] was 10 nM (inactive).

Turning to `CC(C)=CCC/C(C)=C/CC/C(C)=C/CC/C(C)=C/CC/C(C)=C/CC/C(C)=C/CC/C(C)=C/CC/C(C)=C/CC/C(C)=C/CO`, the red/green cell ratio (normalised) in assay [5] was 1.11 (inactive). For the same compound, the results for the normalised cell number in [5] (setting [21]) and in [5] (setting [22]) were 0.97 and 1.07, respectively. For the same compound, the outcome in assay [10] and in [12] was inactive. The luciferase signal in assay [17] was 20 AU (inactive).

On to `C[C@@H]1CC2C3CCC4=CC(=O)C=C[C@]4(C)[C@@]3(F)[C@@H](O)C[C@]2(C)[C@H]1C(=O)CO` (stereo not given in full), for which the red/green cell ratio (normalised) in [5] was 1.08 (inactive). The figures for the normalised cell number in [5] (setting [21]) and in assay [5] (setting [22]) were 1.08 and 1.16, respectively. The fold change in [15] (setting [25]) is 0.893 (inactive) and 0.821 (inactive); in assay [15] (setting [26]) it was 0.943 and 1.01. For the same compound, the cell count in assay [15] (setting [27]) is 6390 and 5470; in assay [15] (setting [28]), 7160 and 6670.

As to `CC(C)C(C)/C=C/C(C)C1CCC2C3=CC=C4CC(O)CCC4(C)C3CCC21C` (stereo not given), the red/green cell ratio (normalised) in assay [5] is 0.85 (inactive). Moreover, the figures for the normalised cell number in assay [5] (setting [21]) and in assay [5] (setting [22]) were 1 and 0.85, respectively. Moreover, the outcome in [9], in [10], in assay [18], in assay [11], in assay [12] and in assay [13] was inactive. The compound was called inactive in assay [14].

Consider `OC[C@@H](O)[C@@H](O)[C@H](O)[C@@H](O)CO`, for which, in assay [2], the parasite load remaining was 34.8% (inactive). In addition, the viability in assay [2] came to 97.5%. In addition, in assay [5], the red/green cell ratio (normalised) is 1.05 (inactive). Also, the normalised cell number came out at 1.02 in assay [5] (setting [21]) and 1.06 in [5] (setting [22]). In addition, the compound was called inactive in assay [9], in assay [19], in assay [18], in [11], in assay [12] and in [13]. For the same compound, in assay [14], the result was inactive. Also, the fold change in assay [15] (setting [25]) was 0.939 (inactive); in [15] (setting [26]), 3.07. Moreover, the cell count came out at 11500 in assay [15] (setting [27]) and 12200 in assay [15] (setting [28]). Besides, in assay [16], the remaining NAD is 10 nM (inactive).

As for `CC[C@@]1(O)C(=O)OCc2c1cc1n(c2=O)Cc2cc3cc(O)ccc3nc2-1`, in assay [5], the red/green cell ratio (normalised) is 0.94 (inactive). For the same compound, the normalised cell number in assay [5] (setting [21]) turned out to be 0.31; in assay [5] (setting [22]), 0.29. In addition, the AC50 in [9] was 16.6 nM (active); in [10], 83.3 nM (active); in assay [18], 66.1 nM (active); in assay [11], 148 nM (active). Besides, the compound was classed as inactive in assay [12]. Further, the luciferase signal in [17] was 44 AU (inactive). Besides, the inhibition was 23.2% and 34.7% in [20] (BGB IC20 combo, at 0.005 µM); 40.1% and 53.7% in assay [20] (BGB IC40 combo, at 0.005 µM); 93.9% in [20] (BGB IC40 combo, at 0.05 µM); -30.2% (inactive) and -10.4% (inactive) in [20] (at 0.5 µM); 93.6% and 93.9% in assay [20] (cisplatin combo, at 0.05 µM); -46.6% and -4.75% in [20] (cisplatin combo, at 0.5 µM). In addition, the inhibition was -24.4% and 16.7% in [20] (cisplatin combo, at 5 µM); -21.1% and 2.06% in assay [20] (measured here: 5 uM single agent, at 5 µM).
